# In the supplement of paper PMC6555819:
# What was measured:
# Assay in all cases: PBM binding z-score (relative to random genomic background probes); higher = stronger binding; sequences stand for … in GC…GCGATTGACAGCGTAGAATGAAGG
# [1] = tested on: FXR:RXRa (NR concentration 270 nM, RXRa partner concentration 90 nM)
# Procedure, shortened: (§1)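 Regression normalization was applied to scanned fluorescence from custom Agilent 4×180K protein-binding microarrays. Before scanning, arrays were incubated 1 h with ligand-free nuclear receptor dimers, and binding was detected with antibodies against each partner (one per run). Binding z-scores use the random background probes as reference.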
# [2] = tested on: LXRa:RXRa (NR concentration 270 nM, RXRa partner concentration 90 nM)
# Procedure, shortened: as §1
# [3] = tested on: LXRa homodimer (NR concentration 270 nM)
# Procedure, shortened: as §1
# [4] = tested on: LXRb:RXRa (NR concentration 270 nM, RXRa partner concentration 90 nM)
# Procedure, shortened: as §1
# [5] = tested on: LXRb homodimer (NR concentration 270 nM)
# Procedure, shortened: as §1
# [6] = tested on: PPARa:RXRa (NR concentration 270 nM, RXRa partner concentration 90 nM)
# Procedure, shortened: as §1
# [7] = tested on: PPARg:RXRa (NR concentration 180 nM, RXRa partner concentration 90 nM)
# Procedure, shortened: as §1
# [8] = tested on: PPARg:RXRa 270nM:90nM, anti-RXR (NR concentration 270 nM, RXRa partner concentration 90 nM)
# Procedure, shortened: as §1
# [9] = tested on: PPARg:RXRa 30nM:10nM, anti-RXR (NR concentration 30 nM, RXRa partner concentration 10 nM)
# Procedure, shortened: as §1
# [10] = tested on: PPARg:RXRa 90nM:30nM, anti-RXR (NR concentration 90 nM, RXRa partner concentration 30 nM)
# Procedure, shortened: as §1
# [11] = tested on: PPARg:RXRa DBDmut IVT, anti-RXR (DBD mutation: RXRa K156A/R161A, NR concentration 270 nM, RXRa partner concentration 90 nM)
# Procedure, shortened: as §1
# [12] = tested on: PPARg:RXRa IVT, anti-PPARg (NR concentration 270 nM, RXRa partner concentration 90 nM)
# Procedure, shortened: as §1
# [13] = tested on: PPARg DBDmut:RXRa IVT, anti-PPARg (DBD mutation: PPARg1 K132A/R137A, NR concentration 270 nM, RXRa partner concentration 90 nM)
# Procedure, shortened: as §1
# [14] = tested on: PPARg DBDmut IVT, anti-PPARg (DBD mutation: PPARg1 K132A/R137A, NR concentration 270 nM)
# Procedure, shortened: as §1
# [15] = tested on: PPARg homodimer (NR concentration 180 nM)
# Procedure, shortened: as §1
# [16] = tested on: PXR:RXRa (NR concentration 270 nM, RXRa partner concentration 90 nM)
# Procedure, shortened: as §1
# [17] = tested on: PXR homodimer (NR concentration 270 nM)
# Procedure, shortened: as §1
# [18] = tested on: RARa:RXR (NR concentration 270 nM, RXRa partner concentration 90 nM)
# Procedure, shortened: as §1
# [19] = tested on: RARa homodimer (NR concentration 270 nM)
# Procedure, shortened: as §1
# [20] = tested on: RARb:RXRa (NR concentration 270 nM, RXRa partner concentration 90 nM)
# Procedure, shortened: as §1
Sequence,PBM binding z-score [1],PBM binding z-score [2],PBM binding z-score [3],PBM binding z-score [4],PBM binding z-score [5],PBM binding z-score [6],PBM binding z-score [7],PBM binding z-score [8],PBM binding z-score [9],PBM binding z-score [10],PBM binding z-score [11],PBM binding z-score [12],PBM binding z-score [13],PBM binding z-score [14],PBM binding z-score [15],PBM binding z-score [16],PBM binding z-score [17],PBM binding z-score [18],PBM binding z-score [19],PBM binding z-score [20]
TCGAGTAGGTTAGGGGCACTCAGAATGGCGTCGA,0.134,-0.0493,-0.34,0.556,-0.72,0.994,0.844,1.91,0.959,1.64,1.87,1.32,-0.303,-1.43,0.271,0.155,-0.021,0.491,-0.62,0.927
GGAACGAGGGCATAGTTGATAGCATCTGTCGACG,0.364,0.0828,-0.66,0.126,-0.441,2.33,3.64,5,2.9,4.54,2.46,2.41,-0.0516,-0.265,0.109,0.17,-0.0429,0.19,-0.571,1.39
CCAGACAGGTGAAAGGTAACTTAGTCTGGTACGC,0.545,0.539,-0.368,0.935,-0.486,3.31,5.21,5.6,3.58,5.77,2.21,2.75,0.0771,-0.396,0.712,0.936,-0.035,1.59,0.346,1.15
GCTCGGAGGACAAGGTAAGAGCTTTGTCCGTAGA,-0.326,-0.633,-0.985,-0.8,-1.57,-0.331,-0.742,-0.267,-0.952,-0.841,-0.716,-0.298,-1.26,-1.29,-1.16,-0.574,-1.14,-0.493,-1.14,0.88
ATATGTAGGTTATCGGGTCATCCAGTTTGCGCAT,3.4,3.29,1.73,3.26,1.22,5.15,7.35,6.27,3.9,5.79,7.5,7.73,3.61,3.11,3.09,3.98,5.45,4.35,1.79,2.96
CGTCGAAGTTCAACTAAGGTAACGTAAAGCACGC,4.31,3.83,1.23,2.36,0.375,3.15,1.3,1.98,0.415,1.23,-0.101,0.723,0.00916,0.194,1.47,4.23,2.7,3.02,0.757,3.74
TCTTGTAGATCAGTAGAGGTTAAGAAAGTGCGCT,0.847,3.26,0.497,1.64,-0.181,1.44,-0.271,1.56,2.48,2.12,1.74,0.609,1.08,0.665,0.247,2.93,-0.0152,1.63,0.74,0.882
